ROS inducer – inducers of reactive oxygen species in cancer cells; U2OS ROS induction, H2DCF-DA fluorescence; ROS induction (% of piperlongumine), % at 10 µM; hit rate 2% among 46,000; in the data active = ROS induction above about 79%, passing the limit was not always enough;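 note: 0% = DMSO vehicle median and 100% = reference compound median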
YB-1 expr inh – YB-1 expression inhibition | AID 434959 | delta delta Cp (YB-1 minus CDIP) (no concentration beside the values) | hit rate 0.37% among 30,000 | U2OS, qRT-PCR YB-1 vs CDIP delta delta Cp, 16 h; hits give high values; zero = DMSO, each unit about twofold;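 active = delta delta Cp rounded down to an integer at or above 3, about 3 SD of DMSO wells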;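 note: higher means less YB-1 transcript or more CDIP transcript relative to DMSO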
An asterisk follows results filed as active; nt = no result given. Hits are enriched below; roughly 2.3% of the tested compounds scored in any of these assays.

SMILES	ROS inducer	YB-1 expr inh
C[C@H](CO)N1C[C@H](C)[C@H](CN(C)Cc2ccc(Oc3ccccc3)cc2)Oc2c(NC(=O)c3ccncc3)cccc2C1=O	10	-0.14
C[C@@H]1CCCCO[C@H](CN(C)C(=O)CCCN(C)C)[C@@H](C)CN([C@H](C)CO)C(=O)c2cc(NS(=O)(=O)c3ccc(Cl)cc3)ccc2O1	99*	0.13
Cc1ccc(-c2nnc(-n3cnc4cc(C)c(C)cc43)c3ccccc23)cc1	28	3.8*
COc1ccc(C(=O)NCc2cccnc2)cc1C(=O)NCc1cccnc1	-3	-0.097
COC1=CC(=O)OC1C(O)C(O)C(OC(C)=O)c1ccccc1 (configuration not stated)	-11	0.097
Cc1ccc(S(=O)(=O)Nc2ccc3c(c2)C(=O)N([C@H](C)CO)C[C@@H](C)[C@@H](CN(C)Cc2ccc(C(F)(F)F)cc2)O3)cc1	5	0.2
C[C@H]1CN([C@@H](C)CO)C(=O)c2cc(NC(=O)C3CCCCC3)ccc2O[C@H]1CN(C)S(=O)(=O)c1ccc(Cl)cc1	7	0.67
O=C1N/C(=N/S(=O)(=O)c2ccccc2)S/C1=C/c1ccco1	17	-0.34
COCCOC(=O)N1C(=O)[C@@]2(c3cc(C#CCC(C(=O)OC)C(=O)OC)ccc31)[C@H](C(=O)N1CCN(c3ncccn3)CC1)[C@H]1C(=O)O[C@H](c3ccccc3)[C@H](c3ccccc3)N1[C@@H]2c1ccccc1OCCO	80*	0.49
COc1ccc(NC(=O)N(C)C[C@H]2Oc3c(NC(=O)C4CC4)cccc3C(=O)N([C@@H](C)CO)C[C@H]2C)cc1	-12	-0.33
C[C@H]1CN([C@@H](C)CO)C(=O)c2cc(NC(=O)Nc3cccc4ccccc34)ccc2O[C@@H]1CN(C)C(=O)Nc1ccccc1	-11	0.74
CCOc1cc(C)c(Cl)cc1S(=O)(=O)n1cnc2ccccc21	-9	nt
COc1ccc(S(=O)(=O)Nc2ccc3c(c2)C(=O)N([C@H](C)CO)C[C@@H](C)[C@@H](CN(C)Cc2ccc(Oc4ccccc4)cc2)O3)cc1	32	-0.42
C[C@H]1CN([C@@H](C)CO)C(=O)Cc2cc(NC(=O)Nc3ccc4c(c3)OCO4)ccc2O[C@H]1CN(C)C	-9	0.9
O=C(O)CCC(=O)Nc1ccc(Cc2ccncc2)cc1	-14	8.6*
CC(C)(C)c1cc(-c2cccs2)c(C#N)c(SCC(=O)Oc2ccccc2)n1	16	-0.36
Cc1noc(C)c1S(=O)(=O)N(C)C[C@@H]1Oc2ccc(NC(=O)CCC(F)(F)F)cc2CC(=O)N([C@@H](C)CO)C[C@@H]1C	7	0.0086
C[C@H](CO)N1C[C@H](C)[C@H](CN(C)S(=O)(=O)c2ccc(Cl)cc2)Oc2ccc(NC(=O)C3CC3)cc2CC1=O	123*	-0.22
CCS(=O)(=O)CCSc1nc(-c2ccccc2)cc(-c2ccccc2)c1C#N	98*	nt
CCC(=O)OCC1=CCCC2C1(C)CCC(C)C2(C)CCC(C)CC(=O)O (configuration not stated)	61	1.3
O=C1CCCC2=C1C(c1ccccc1Cl)N=C(Nc1nc3ccccc3s1)N2 (configuration not stated)	178*	-0.071
C[C@H]1CN([C@@H](C)CO)C(=O)c2cc(N(C)C)ccc2O[C@@H]1CN(C)Cc1ccc(-c2ccccc2)cc1	206*	0.2
Cc1cccc(C)c1NC(=O)COc1ccc2cc(-c3ccccc3)c(=O)oc2c1	-12	nt
Cc1noc(C)c1NC(=O)Nc1ccc2c(c1)C(=O)N([C@H](C)CO)C[C@H](C)[C@H](CN(C)Cc1ccc3c(c1)OCO3)OCCCC[C@@H](C)O2	-1	0.078
COC(/C=C/C(OC(C)=O)C(C)OC(C)=O)C(O)C1CC=CC(=O)O1 (configuration not stated)	105*	0.11
SMILES	ROS inducer	YB-1 expr inh
COc1ccc(CN(C)C[C@@H]2OCCCC[C@@H](C)Oc3ccc(NS(=O)(=O)c4ccc(Cl)cc4)cc3C(=O)N([C@H](C)CO)C[C@@H]2C)cc1	58	0.23
CCC[C@H](N[C@@H](C)C(=O)N1[C@H](C(=O)O)C[C@@H]2CCCC[C@@H]21)C(=O)OCC	-13	0.014
C[C@H]1CN([C@@H](C)CO)C(=O)Cc2cc(NC(=O)NC3CCCCC3)ccc2O[C@H]1CN(C)S(=O)(=O)c1cn(C)cn1	14	0.17
C[C@@H]1CCCCO[C@H](CN(C)C(=O)CCCN(C)C)[C@@H](C)CN([C@H](C)CO)C(=O)c2cc(NC(=O)NC3CCCCC3)ccc2O1	22	-0.024
CCOC(=O)c1nnn2c1nc(N(CC)CC)c1ccccc12	37	-0.57
C[C@@H]1CN([C@@H](C)CO)C(=O)Cc2cc(NS(=O)(=O)c3cn(C)cn3)ccc2O[C@@H]1CN(C)S(C)(=O)=O	109*	-0.79
COc1ccc(CN(C)C[C@@H]2Oc3ccc(NC(=O)c4ccncc4)cc3C(=O)N([C@H](C)CO)C[C@H]2C)cc1	149*	-0.29
COc1ccccc1Nc1nc(N)nc(CSCCO)n1	123*	nt
C/C=C(/C)C(=O)O[C@H]1C=C(CO)C(=O)[C@H](OC(=O)/C(C)=C/CO)[C@H]1C(C)C	87*	0.092
C[C@@H]1CN([C@@H](C)CO)C(=O)c2cccc(NS(=O)(=O)c3ccc(F)cc3)c2O[C@@H]1CN(C)S(=O)(=O)c1cn(C)cn1	-6	-0.026
Cn1c(SCC(=O)Nc2ccc(Cl)cc2Cl)nnc1C12CC3CC(CC(C3)C1)C2	-12	nt
CC(C)NC(=O)N(C)C[C@@H]1Oc2c(NC(=O)Nc3ccc(F)cc3)cccc2C(=O)N([C@H](C)CO)C[C@H]1C	5	0.00026
C[C@H](CO)N1C[C@H](C)[C@H](CN(C)C(=O)Nc2cccc3ccccc23)Oc2c(NC(=O)Nc3ccccc3)cccc2C1=O	12	-0.49
Cc1noc(C)c1NC(=O)N(C)C[C@H]1Oc2ccc(NC(=O)Nc3ccc(F)cc3)cc2C(=O)N([C@H](C)CO)C[C@@H]1C	82*	0.24
CC1CC(=O)N(c2cc(C(F)(F)F)cc(C(F)(F)F)c2)C1=O (configuration not stated)	-11	nt
O=C(c1cccc(C(F)(F)F)c1)N1CCc2c([nH]c3ccccc23)C1C(F)(F)F (configuration not stated)	-11	nt
COc1ccc(CN(C)C[C@H]2Oc3ccc(NS(=O)(=O)c4ccc(Cl)cc4)cc3C(=O)N([C@@H](C)CO)C[C@@H]2C)cc1	35	0.25
O=C1NC(=S)S/C1=C/c1ccc(-c2ccc3c(c2)C(=O)NC3=O)o1	28	nt
C[C@@H]1CN([C@@H](C)CO)C(=O)Cc2cc(NC(=O)Nc3ccc(F)cc3)ccc2O[C@@H]1CN(C)Cc1ccc(Cl)c(Cl)c1	39	0.31
COc1ccc(NC(=O)N(C)C[C@H]2Oc3c(NC(=O)Nc4ccc(C(F)(F)F)cc4)cccc3C(=O)N([C@H](C)CO)C[C@@H]2C)cc1	-1	-0.62
CSc1sc(-c2ccnc(SCC(=O)C(C)(C)C)n2)c2c1C(=O)CC(C)(C)C2	139*	-0.32
CC(/C=C/C1(O)C(C)CC(O)CC1(C)C)OC1OC(CO)C(O)C(O)C1O (configuration not stated)	-6	1.9
COc1ccc(S(=O)(=O)N2Cc3ccccc3CC2C(=O)Nc2ccc(C)cc2C)cc1OC (configuration not stated)	13	nt
Cc1nc(SCC(=O)Nc2cccc(F)c2)c2c(C)c(C)sc2n1	-10	nt
CCOC(=O)c1c(CNC(C)C)oc2ccc(OC)cc12	27	10*
C[C@@H]1CN([C@H](C)CO)C(=O)c2cc(NC(=O)CCCCCC(=O)Nc3ccccc3N)ccc2O[C@H]1CN(C)C(=O)Nc1ccc(F)cc1	2	0.13
C=CCNC(=O)[C@H]1[C@@H]2C(=O)O[C@@H](c3ccccc3)[C@@H](c3ccccc3)N2[C@@H](c2ccc(OCCO)cc2)[C@]12C(=O)N(C(=O)OCCOC)c1ccc(C#CCC(C(=O)OC)C(=O)OC)cc12	157*	0.34

Screening results deposited in PubChem by Broad Institute.
